From PubChem BioAssay

How the values were obtained:
[1] = test system: Human papillomavirus type 1a protein E7 (residues 44-93); test: HPV1a E7 fragment binders on microarrays, primary screen, biochemical, small-molecule microarray, residues 44-93, 635 nm fluorescence (AID 1108); conditions: small-molecule microarray binding, fluorescence 635 nm; higher = more signal;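 further: E7 fragment applied at 1 µg/mL in TBST for 1 h at 4 C; score combines spot fluorescence with its signal to noise ratio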
[2] = modulators of HCV replicon luciferase signal, primary screen, HCV replication inhibitor project, Huh7 cells, luciferase reporter (AID 1109); conditions: 48 h, higher = more signal;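 further: huh7 hepatoma cells harbouring a luciferase neomycin HCV replicon reporter; luciferase luminescence as measure of HCV replicon replication; test concentration not given here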
[3] = biological target: Left-right determination factor 2 (Homo sapiens) (UniProt O00292); test: LEFTY2 binders on small-molecule microarrays, primary screen, biochemical, small-molecule microarray, 635 nm fluorescence scan (AID 1110); conditions: LEFTY2 binding, higher = more signal
Sequence of Left-right determination factor 2 (Homo sapiens) (O00292 whole entry, looked up): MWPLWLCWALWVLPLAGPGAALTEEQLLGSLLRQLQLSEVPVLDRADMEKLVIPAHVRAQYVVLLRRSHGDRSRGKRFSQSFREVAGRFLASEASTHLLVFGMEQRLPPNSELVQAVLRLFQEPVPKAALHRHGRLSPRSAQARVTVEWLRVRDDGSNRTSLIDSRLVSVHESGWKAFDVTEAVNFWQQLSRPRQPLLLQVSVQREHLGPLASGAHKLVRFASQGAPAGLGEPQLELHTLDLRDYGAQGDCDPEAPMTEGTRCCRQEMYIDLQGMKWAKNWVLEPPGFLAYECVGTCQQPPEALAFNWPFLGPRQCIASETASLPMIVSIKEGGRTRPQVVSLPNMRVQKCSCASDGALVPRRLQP

[4] = biological target: Calmodulin-1 (Homo sapiens) (UniProt P0DP23); test: CALM1 binders on microarrays, EGTA buffer, profiling panel, biochemical, small-molecule microarray, Cy5-labelled CALM1 (AID 1111); conditions: Cy5-CALM1 binding fluorescence, higher = more signal;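 further: labelled calmodulin applied in Tris saline Tween buffer holding calcium plus EGTA and DTT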
[5] = biological target: Calmodulin-1 (Homo sapiens) (UniProt P0DP23); test: calcium-bound CALM1 binders on microarrays, profiling panel, artefact control for SMM control-protein annotation, biochemical, small-molecule microarray, Cy5-labelled CALM1, plus calcium (AID 1112); conditions: Cy5-CALM1 binding fluorescence, higher = more signal;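 further: score merges spot fluorescence with signal to noise from triplicate slides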
[6] = small-molecule microarray binders of probe aWnt5a, primary screen, biochemical, biotinylated probe, 635/667 nm fluorescence (AID 1113); conditions: higher = more signal;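 further: score merges 667 nm fluorescence intensity with signal-to-noise per printed feature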
[7] = small-molecule microarray binders of probe aShh, primary screen, biochemical, biotinylated probe, 635/667 nm fluorescence (AID 1114); conditions: higher = more signal;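 further: probe is biotin-labelled aShh protein from a stem cell growth factor screen; measures binding of labelled protein to compounds printed on the slide; score merges feature fluorescence at 667 nm with signal-to-noise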
[8] = small-molecule microarray binders of probe aNog, primary screen, biochemical, biotinylated probe, 635/667 nm fluorescence (AID 1115); conditions: higher = more signal;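 further: probe is biotinylated aNog protein used at 0.15 µg/mL for 1 h at 4 C; z-score combines 667 nm fluorescence of each spot with its signal to noise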
[9] = biological target: Torsin-1A-interacting protein 1 (Homo sapiens) (UniProt Q5JTV8); test: LAP1 binders from COS7 cell lysate, primary screen, small-molecule microarray, 635/667 nm fluorescence (AID 1116); conditions: COS7-hLAP1 lysate binding, 635 nm fluorescence, higher = more signal
Sequence of Torsin-1A-interacting protein 1 (Homo sapiens) (Q5JTV8 whole entry, looked up): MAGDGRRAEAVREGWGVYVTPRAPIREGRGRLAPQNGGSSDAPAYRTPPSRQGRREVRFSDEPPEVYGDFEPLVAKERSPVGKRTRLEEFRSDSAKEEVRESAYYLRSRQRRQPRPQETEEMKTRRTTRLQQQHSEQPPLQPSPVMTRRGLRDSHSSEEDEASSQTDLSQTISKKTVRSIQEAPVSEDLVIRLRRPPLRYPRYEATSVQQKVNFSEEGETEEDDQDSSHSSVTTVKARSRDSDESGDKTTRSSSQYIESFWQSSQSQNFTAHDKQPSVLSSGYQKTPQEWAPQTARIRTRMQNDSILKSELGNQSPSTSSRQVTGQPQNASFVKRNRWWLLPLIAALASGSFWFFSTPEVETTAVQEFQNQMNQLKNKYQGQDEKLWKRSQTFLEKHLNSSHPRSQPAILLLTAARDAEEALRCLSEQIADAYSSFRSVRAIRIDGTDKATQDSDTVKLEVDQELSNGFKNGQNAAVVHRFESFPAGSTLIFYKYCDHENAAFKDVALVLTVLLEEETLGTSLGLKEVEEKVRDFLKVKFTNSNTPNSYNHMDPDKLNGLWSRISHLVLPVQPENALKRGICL

[10] = biological target: Alpha-bungarotoxin (Bungarus multicinctus) (UniProt P60615); test: alpha-bungarotoxin binders on microarray, profiling panel, artefact control for SMM control protein annotation, biochemical, small-molecule microarray, Alexa647 label, 635/667 nm fluorescence (AID 1117); conditions: alpha-BTX-A647 binding fluorescence, higher = more signal
Sequence of Alpha-bungarotoxin (Bungarus multicinctus) (P60615 whole entry, looked up): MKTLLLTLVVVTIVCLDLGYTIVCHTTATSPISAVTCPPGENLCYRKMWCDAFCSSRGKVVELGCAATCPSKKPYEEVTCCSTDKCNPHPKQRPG

SMILES | composite z-score [1] | z-score [2] | composite z-score [3] | composite z-score [4] | composite z-score [5] | composite z-score [6] | composite z-score [7] | composite z-score [8] | composite z-score [9] | composite z-score [10]
COC(=O)[C@@]1(Cc2ccccc2)[C@H]2c3cc(C(=O)N4CCCC4)n(CCSCCO)c3C[C@H]2CN1C(=O)c1ccccc1 | 1.45 | -1.12 | -0.491 | 2.26 | 1.29 | 0.145 | 0.417 | 2.24 | 2.04 | 0.606
COC(=O)C(CC#Cc1ccc2c(c1)[C@]1(C(=O)N2)[C@H](c2ccc(OCCO)cc2)N2[C@H](c3ccccc3)[C@H](c3ccccc3)OC(=O)[C@H]2[C@@H]1C(=O)N1CCN(c2ncccn2)CC1)C(=O)OC | 0.233 | -1.49 | 1.28 | 1.48 | 0.43 | -0.0286 | 0.214 | -0.889 | 1.2 | 1.3
O=C1c2ccccc2[C@](Cc2ccccc2I)(C(=O)NC2CC2)[C@H](c2ccc(CO)cc2)N1Cc1ccccc1C(F)(F)F | 1.45 | -2.2 | -1.16 | 0.463 | -0.541 | -0.0735 | -0.147 | -0.484 | 0.103 | 0.968
C=CCNC(=O)[C@@H]1[C@H]2C(=O)O[C@H](c3ccccc3)[C@H](c3ccccc3)N2[C@H](c2ccc(O)cc2)[C@@]12C(=O)N(C(=O)OCCOC)c1ccc(C#CCCO)cc12 | -0.472 | -0.118 | 0.863 | 0.355 | 0.349 | -0.0276 | -0.0011 | 0.565 | 0.394 | 2.29
[N-]=[N+]=Nc1ccccc1C[C@]1(C(=O)O)N=C(c2ccc(OCCCO)cc2)O[C@H]1c1ccccc1 | 1.36 | 0.939 | -1.07 | 0.163 | 0.943 | 0.2 | -0.0337 | 0.564 | 0.764 | 0.618
O=C1N(CCS(=O)(=O)c2ccccc2)Cc2ccccc2[C@@H]2OC(c3ccc(OCCCO)cc3)=N[C@]12CCS(=O)(=O)c1ccccc1 | 1.48 | -0.0756 | 1.14 | 1.23 | -0.104 | 0.104 | 0.0898 | 0.445 | 1.72 | 0.821
C=C[C@@H](C)[C@@H](OC(=O)Nc1ccc(SC)cc1)c1ccc(OCCO)cc1 | 1.27 | -0.181 | -0.0734 | 1.24 | 0.305 | -0.0512 | -0.0192 | -0.358 | 0.882 | 0.954
COCCOC(=O)N1C(=O)[C@@]2(c3cc(C#CCNC(N)=O)ccc31)[C@H](c1ccc(OCCO)cc1)N1[C@H](c3ccccc3)[C@H](c3ccccc3)OC(=O)[C@H]1[C@@H]2C(=O)NC[C@H](O)c1ccccc1 | 1.26 | -0.711 | 0.799 | 1.22 | 0.226 | -0.0792 | -0.138 | 1.21 | 0.878 | 1.61
CO[C@H]1O[C@H](CO)[C@@H](OC(=O)Nc2cccc(F)c2)[C@H](OC(=O)Nc2ccccc2-c2ccccc2)[C@H]1OC(=O)Nc1ccccc1-c1ccccc1 | 1.48 | -3.82 | 0.494 | 0.88 | -0.305 | 0.0692 | -0.0977 | 0.895 | 1.09 | 0.816
COc1cc(C(O)C2C=CC3C(=O)N(Cc4ccccc4)C(=O)C3N2n2cnnc2)cc(OC)c1OC (stereo not given) | 0.335 | 0.312 | 0.109 | 0.409 | 0.0996 | 0.0751 | 0.543 | 0.266 | 0.88 | 0.971
CCCCCCCCCCC(O)C1C=CC2C(=O)N(c3ccccc3)C(=O)C2N1Nc1ccccc1F (stereo not given) | 0.648 | -0.211 | -0.24 | 1.03 | 1.07 | -0.0715 | 0.246 | 0.238 | 0.0092 | 0.533
COc1ccc(C(O)C2C=CC3C(=O)N(c4ccccc4)C(=O)C3N2Nc2ccc(C(C)C)cc2)c2ccccc12 (stereo not given) | 1.39 | -0.716 | -0.146 | 1.17 | 0.922 | 0.0068 | 0.232 | -0.229 | 0.865 | 2.55
CCc1cccc(NC(=O)O[C@H]2[C@H](OC(=O)Nc3ccccc3)[C@H](OC(=O)Nc3ccccc3)[C@@H](OC)O[C@@H]2CO)c1 | 1.44 | -3.86 | 0.0274 | 1.26 | -0.101 | -0.0006 | 0.23 | 1.11 | 1.03 | 0.0456
COC(=O)[C@@]1(Cc2ccccc2CN=[N+]=[N-])N=C(c2ccc(OCCCO)cc2)O[C@H]1c1ccccc1CN=[N+]=[N-] | 0.445 | -2.92 | -2.01 | 0.0829 | 0.526 | 0.0733 | -0.156 | 0.96 | 1.1 | 0.0937
O=C1C2C=CC(C(O)c3ccc(I)cc3)N(Nc3ccccc3)C2C(=O)N1c1ccccc1 (stereo not given) | 0.898 | 0.0376 | 0.0988 | 2.51 | 1.2 | -0.0399 | 0.184 | 1.4 | 1.83 | 1.71
O=C(N1CCOCC1)[C@@]1(CCS(=O)(=O)c2ccccc2)N=C(c2ccc(OCCCO)cc2)O[C@H]1c1ccccc1 | 1.1 | -0.892 | -0.563 | 2.58 | 1.33 | -0.0084 | -0.0441 | -0.273 | 1.85 | 2.84
